From PubChem
Hits are enriched below; roughly 1.6% of the tested compounds scored in any of these assays.
ATG4B inh: ATG4B protease inhibitors, primary screen, biochemical, fluorescence, uHTS; Cysteine protease ATG4B (Homo sapiens), Q9Y4P1; ATG4B cleavage of LC3-PLA2, NBD-HPC fluorescence, 1 h; inhibition, % at 8.33 µM; 0.51% of 340,000 active
NRP1-CendR mod: modulators of CendR peptide binding to NRP-1, primary screen, biochemical, fluorescence polarization, uHTS. Neuropilin-1 (Homo sapiens), O14786. inhibition, % at 25 µM. 0.85% of 360,000 active. FAM-RPARPAR peptide binding to NRP-1;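 active = inhibition or corrected inhibition above about 18%, plus a signal ratio from 0.5 to 1.5, limit read from the data, passing the limit was not always enough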
Target sequence (O14786 whole entry, looked up): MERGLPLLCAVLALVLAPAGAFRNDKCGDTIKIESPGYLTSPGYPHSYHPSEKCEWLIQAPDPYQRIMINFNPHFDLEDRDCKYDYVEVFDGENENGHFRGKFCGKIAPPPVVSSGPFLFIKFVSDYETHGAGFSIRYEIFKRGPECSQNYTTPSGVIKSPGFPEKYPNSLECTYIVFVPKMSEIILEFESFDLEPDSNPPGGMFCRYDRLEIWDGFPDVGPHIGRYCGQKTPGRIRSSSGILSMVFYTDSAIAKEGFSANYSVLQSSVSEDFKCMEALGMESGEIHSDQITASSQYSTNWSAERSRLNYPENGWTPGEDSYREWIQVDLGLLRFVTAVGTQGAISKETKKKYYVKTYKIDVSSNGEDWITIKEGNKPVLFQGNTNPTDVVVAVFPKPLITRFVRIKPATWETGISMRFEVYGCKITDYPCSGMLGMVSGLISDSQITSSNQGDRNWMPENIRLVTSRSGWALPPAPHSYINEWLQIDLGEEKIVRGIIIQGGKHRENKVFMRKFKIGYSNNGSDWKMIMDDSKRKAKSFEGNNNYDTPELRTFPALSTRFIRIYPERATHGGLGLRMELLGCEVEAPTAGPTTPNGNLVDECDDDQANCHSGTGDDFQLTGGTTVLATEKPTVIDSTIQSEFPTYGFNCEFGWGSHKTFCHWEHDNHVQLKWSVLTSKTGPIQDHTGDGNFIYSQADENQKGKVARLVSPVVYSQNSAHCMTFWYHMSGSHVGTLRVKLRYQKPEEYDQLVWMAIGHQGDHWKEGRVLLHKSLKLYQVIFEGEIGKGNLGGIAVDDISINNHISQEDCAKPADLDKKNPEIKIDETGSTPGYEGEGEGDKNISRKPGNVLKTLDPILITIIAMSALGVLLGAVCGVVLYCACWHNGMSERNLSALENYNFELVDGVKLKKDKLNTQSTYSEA
PKA-R2B activ: activators of PKA-R2B holoenzyme, primary screen, biochemical, fluorescence polarization, Cy5-IP20, human; PKA-R2B holoenzyme dissociation; R2B truncated from residue 108, S112A mutant; 0% DMSO only, 100% 113 µM cGMP; AID 504700, 2011; 0.079% of 340,000 active; activation, % at 11.4 µM;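 active = activation above a cutoff set at the mean over all compounds plus 3 SD, cut at about 18% in these data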;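 note: higher means more holoenzyme dissociation and a rise in polarization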
PKA-R1A activ: activators of PKA-R1A holoenzyme, primary screen, biochemical, fluorescence polarization, Cy5-IP20, bovine R1A, mouse PKAc. PKA-R1A dissociation; scaled: DMSO 0%, 113 µM cGMP 100%. activation, % at 11.4 µM. 0.083% of 340,000 active;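 active = percent activation above the mean of all tested compounds plus 3 SD, cut at about 19% in these data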;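 note: higher means more PKAc released from R1A so a rise in polarization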
VLA-4 inh: inhibition in human VLA-4 binding assay, primary screen, VLA-4 allosteric modulator project, MLPCN library, flow cytometry, VLA-4 expressing cells; ligand binding flow cytometry; Integrin alpha-4 (Homo sapiens), P13612; inhibition, % (about 7 µM as worked out from the volumes in the protocol); 0.2% of 330,000 active; in the data active = inhibition above about 50%
VLA-4 mod pick: retest of VLA-4 allosteric modulators, confirmation, cell-based, cherry-picked plates, U937, HUTS-21 LIBS antibody; shares compounds with VLA-4 inh; U937 cells, HUTS-21 LIBS mAb binding, flow cytometry; LDV ligand present at threefold Kd; inhibition, % at 6.7 µM; 2% of 1,300 active;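 note: 0% = ligand without compound and 100% = no ligand background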
Numbers without * were called inactive; . = no result shown. Cut-off read from the data, not from the text of the source, unless noted: active = inhibition above about 40%; inactive = the rest.

SMILES	ATG4B inh	NRP1-CendR mod	PKA-R2B activ	PKA-R1A activ	VLA-4 inh	VLA-4 mod pick
O=C(C(O)c1ccccc1)N1CCN(S(=O)(=O)c2ccc(C(F)(F)F)cc2)CC1 (stereo not drawn)	.	3.1	.	.	.	.
Cc1cccc(C)c1NC(=O)CN(C)C(=O)c1ccc2c(=O)n3c(nc2c1)CCC3	8.0	15.7	-14.3	-2.5	4.1	.
Cc1noc(C)c1CSCC(=O)Nc1nc2ccc(S(C)(=O)=O)cc2s1	-0.8	1.5	-1.6	0.2	50.2*	0.0
O=C(Nc1ccccn1)C(c1ccccc1)c1ccccc1	.	2.4	-8.2	-2.2	.	.
O=C(Nc1ccccc1C(=O)N1CCCCCC1)c1cccc([N+](=O)[O-])c1	5.8	-18.0	-10.2	-6.5	-4.8	.
COc1cc2c(cc1OC)C(c1cc(OC)c(OC)cc1[N+](=O)[O-])N(C(C)=O)CC2 (stereo not drawn)	2.0	-4.7	-1.6	7.7	41.0	-6.9
Cc1cc(C)c(C(=O)COC(=O)c2c(C)noc2C)cc1C	6.4	2.0	-1.2	-1.1	-5.5	.
O=C(Nc1ccccc1)OCc1cnc(Cl)s1	-3.5	3.3	1.3	6.5	0.0	2.9
Cc1ccc(O)c(-c2cc(-c3ccccc3F)[nH]n2)c1	17.6	-3.2	-11.8	-0.2	10.3	.
CCN(CC(=O)Nc1ccc(NC(C)=O)cc1)C(=O)/C=C/c1cccs1	-6.5	6.7	0.7	-1.5	53.7*	3.7
Cc1cccc(/C=N/NC(=O)c2ccccc2OCc2cccc(Br)c2)n1	-8.6	-3.0	-3.2	-6.7	-8.4	.
Cc1cc(C(=O)N2CCN(C(=O)c3ccco3)CC2)ccc1[N+](=O)[O-]	-2.5	8.2	-7.4	-2.8	51.0*	6.4
CC(C)(C)c1ccc(C(=O)N2CCC2(C)C(=O)Nc2cccc3ncccc23)cc1 (stereo not drawn)	.	-3.9	.	.	.	.
COc1cccc(-c2cc(=O)c3cc(NC(=O)c4ccc(Cl)cc4)ccc3[nH]2)c1	3.6	-5.5	-1.8	1.3	50.1*	-2.1
CCOC(=O)c1c(NC(=O)C2c3ccccc3Oc3ccccc32)sc(C(N)=O)c1C	-11.4	-10.0	4.1	-6.3	13.9	15.0
CCN(CC)S(=O)(=O)c1ccc2[nH]cc(C(=O)NC3CC3)c(=O)c2c1	-3.4	11.3	-6.1	1.6	28.5	.
O=C(c1ccc2nc(N3CCOCC3)sc2c1)N1CCN(C(=O)c2ccco2)CC1	12.2	4.8	4.8	0.3	-4.7	-5.8
Cc1ccc(S(=O)(=O)N2[C@@H](c3cccc(C)c3)C(C(=O)O)=C[C@H]2CC2CCCC2)cc1	4.0	-18.4	2.8	-16.0	9.0	-2.8
COc1ccc([C@H]2C(C(=O)O)=C[C@@H](CC3CCCC3)N2S(=O)(=O)c2ccc(C)cc2)cc1OC	-4.1	-8.7	-4.2	6.5	-2.5	12.8
N=c1sccn1CC(=O)NCCc1ccc(Cl)cc1Cl	-10.8	-11.6	12.4	-4.8	95.0*	-8.6
COc1ccc(/C=C\C(=O)NCc2ccc3c(c2)cc(C)n3C)cc1OC	-10.1	0.2	0.1	-10.9	58.1*	2.0
COc1ccc(NS(=O)(=O)c2ccc(C)c(NC(=O)NC3CCCCC3)c2)cc1	4.9	-0.8	4.6	-8.9	5.4	.
COc1cc(C=C2C(=O)C=CC2=O)ccc1O	.	-142.2	.	.	.	.
O=C(c1cc(-c2ccccc2O)on1)N1CCc2ccccc2C1	32.1	-2.6	-3.9	5.9	5.8	.
CCOC(=O)C(CC)(CC)C(=O)/C=C/c1ccc(Br)cc1	1.5	3.0	-3.0	-3.5	89.7*	4.7
SMILES	ATG4B inh	NRP1-CendR mod	PKA-R2B activ	PKA-R1A activ	VLA-4 inh	VLA-4 mod pick
N#Cc1ccccc1OCC(=O)OCC(=O)NC1CC1	-4.6	-1.5	10.8	1.2	2.9	.
O=C(O)C1(O)C[C@H](O)C(O)[C@@H](O)C1 (stereo partly drawn)	-5.4	0.5	-0.3	-2.8	50.4*	1.3
COc1ccc(Cc2c(-c3ccc(OC)c(OC)c3)nc3cc(C)c(Br)c(C)n23)c(C)c1	.	-14.4	.	.	.	.
O=C(CCNC(=O)c1ccccc1)Nc1ccc(F)c(Cl)c1	1.7	4.8	-9.0	-0.4	54.1*	13.7
CCOc1ccc(-c2noc(-c3csc([C@@H]4C[C@H](O)[C@@H](CO)O4)n3)n2)cc1	.	-1.2	.	.	.	.
CCc1ccc2c(c1)Sc1ccccc1CC2N1CCN(C)CC1 (stereo not drawn)	-6.5	11.9	-10.1	-4.9	18.4	.
CC1CCCC(NC(=O)CCNS(=O)(=O)c2ccc(Br)cc2)C1C (stereo not drawn)	-3.6	-8.5	-5.9	-15.3	52.5*	-2.1
Cc1cc(Cl)ccc1Oc1ccccc1C(=O)CC#N	8.9	-11.3	-16.1	-6.4	41.4	-15.1
CC(C)(C)c1ccc(C(=O)N2CCC2(C)C(=O)NCc2cccc3ccccc23)cc1 (stereo not drawn)	.	-4.3	.	.	.	.
CC(C)(C)N/N=C1\CC(c2ccccc2)Oc2ccccc21 (stereo not drawn)	4.3	6.0	7.2	4.6	1.7	.
Cc1ccc(-c2nnc3ccc(SC(C)C(=O)O)nn23)cc1 (stereo not drawn)	-13.2	-0.7	3.5	-2.0	-11.8	-0.6
CCOC(=O)CCN(C(=S)Nc1ccccc1)C1CCCCC1	-5.9	21.5	1.4	-6.0	.	.
CCCOc1c(OC)cccc1C1CC(=O)Nc2cc3c(cc21)OCCO3 (stereo not drawn)	-13.8	4.9	-2.3	-10.9	10.1	4.7
COC(=O)[C@@]12C[C@@H](CC(=O)N3CCOCC3)C(=O)N(Cc3ccco3)C1=CCC(C)(C)C2	.	2.2	.	.	.	.
O=C(O)c1ccc2c(c1)N(Cc1cccc(F)c1)C(=O)CS2	-9.1	-14.0	-3.2	2.4	50.4*	-0.6
